Bioassay records deposited in PubChem by National Center for Advancing Translational Sciences (NCATS).
Sampled rows, rich in hits. Any-hit rate of the full collection: about 4.7%.
TRHR agonist: agonists of human TRH receptor; P34981; TRHR cells, calcium flux fluo-8, FDSS agonist mode; activation, % at 2 µM; 360,000 compounds, 0.18% hits; AID 493084
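Read-out: compound-evoked intracellular calcium rise in TRHR cells, fluo-8 dye, kinetic FDSS fluorescence at 1 s/cycle following a 10-cycle baseline. Cells cultured overnight before dye loading (30 min–1.5 h, RT).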
TRHR enhancer: TRH receptor (human) allosteric enhancement | TRHR cells, fluo-8 calcium fluorescence, EC20 TRH enhancement | 360,000 compounds, 0.66% hits | enhancement, % at 2 µM; in the data active = enhancement above about 30%
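Enhancer read-out: after compound pinning and an initial kinetic agonist-mode read, an EC20 of TRH (10 nM final) was injected and fluo-8 calcium signal (Ex 480/Em 530) followed at 1 s/cycle for 100 cycles in TRHR-expressing cells.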
D1 antagonist: blocks dopamine activation of the human D1 receptor; HEK293 TREx D1 cells, calcium flux, dopamine EC80; active compounds read low; activity change, negative = inhibition, % at 10 µM; 360,000 compounds, 3.2% hits; AID 504652; in the data active = activity change below about -30%
Target sequence (P21728 whole entry, looked up): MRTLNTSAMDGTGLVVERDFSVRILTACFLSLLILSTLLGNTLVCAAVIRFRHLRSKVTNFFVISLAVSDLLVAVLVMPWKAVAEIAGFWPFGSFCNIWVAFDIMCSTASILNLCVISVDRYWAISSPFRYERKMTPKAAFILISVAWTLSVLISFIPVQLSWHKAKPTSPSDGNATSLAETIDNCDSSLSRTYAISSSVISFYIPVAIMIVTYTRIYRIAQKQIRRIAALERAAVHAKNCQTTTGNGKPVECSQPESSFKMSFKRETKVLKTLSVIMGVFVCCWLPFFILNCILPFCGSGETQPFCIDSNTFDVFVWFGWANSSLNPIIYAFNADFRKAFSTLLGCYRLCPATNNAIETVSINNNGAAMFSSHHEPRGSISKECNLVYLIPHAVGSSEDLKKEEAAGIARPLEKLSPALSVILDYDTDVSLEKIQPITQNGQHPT
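Antagonism measured as reduced calcium response to an EC80 dopamine addition following 180 s compound pre-read; cells were inducible HEK293 Trex D1 plated overnight at 30 C, read kinetically at 1 cycle/sec.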
D1 ag: agonists of human D1 dopamine receptor. P21728. HEK293 T-REx D1 cells, calcium flux, agonist mode. activation, % at 2 µM. 360,000 compounds, 1% hits. AID 504660
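Inducible HEK293 T-REx D1 cells, force-coupled to calcium signalling, were plated at 4000 cells/well with tetracycline and held overnight at 30 C. After no-wash calcium dye loading, compound-evoked calcium rise over 180 s flagged agonists.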
D1 PAM: potentiators of human D1 dopamine receptor; P21728; HEK293 TREx D1 cells, calcium flux, dopamine EC20 potentiation; potentiation, % at 10 µM; 360,000 compounds, 0.036% hits; AID 504651; in the data active = potentiation above about 30%
Of the large screens only hits and unclear results are named; the others gave an inactive call; ! = a repeat was not active. Cut-off read from the data, not from the text of the source, unless noted: active = activation above about 30%; inactive = the rest.

CCOc1ccc(NC(=O)c2c(NC(=O)CNCCN3CCOCC3)sc3c2CCC3)cc1	none
Cc1ccc(-n2ncc(C(=O)Nc3ccc(Cl)cc3)c2C2CCNCC2)cc1C	D1 antagonist -44
Cc1ccc(/C=c2\sc3nc(-c4ccccc4Br)nn3c2=O)o1	none
O=S(=O)(NCc1ccccc1)NCc1cccc(C(F)(F)F)c1	D1 antagonist -38.1
O=C(NC1CCCCCC1)C1c2ccccc2C(=O)N1Cc1ccccc1Cl (stereo not given)	none
CC(Oc1ccccc1)C(=O)Nc1nnc(S(=O)(=O)N(C)c2ccccc2)s1 (stereo not given)	none
C=Cc1ccc(Cn2c(=O)cc(C)c3c(C)nn(C)c32)cc1	D1 ag 51
Cc1cccc(CCNS(=O)(=O)c2ccc3c(c2)NC(=O)CS3)c1	none
O=S(=O)(NNC(=S)NCC1CCCO1)c1cc(Cl)ccc1Cl (stereo not given)	D1 antagonist -39
N#C/C(=C\c1ccc(-c2ccccc2C(=O)O)o1)c1nc2ccccc2[nH]1	TRHR agonist 46!, D1 ag 38
Cc1ccccc1CC1SC(N)=NC1=O (stereo not given)	none
CC1(C)C(=O)OC(c2ccc([N+](=O)[O-])cc2)C(C)(C)C1=O (stereo not given)	D1 antagonist -31.6
CC(C)(C)C(=O)Nc1nnc(SCC(=O)NCc2ccco2)s1	none
Cc1nc(-c2ccccc2)sc1C1(C)CC(c2cccc([N+](=O)[O-])c2)=NO1 (stereo not given)	D1 antagonist -42
Cc1cccc(N2CCN(CCNC(=O)C3COc4ccccc4C3)CC2)c1C (stereo not given)	D1 antagonist -51
COc1ccc(-c2csc3ncnc(N4CCN(c5ccccc5O)CC4)c23)cc1	D1 ag 44
CC(=O)Nc1ccc(NC(=O)C(C)OC(=O)c2ccc(-n3cnnn3)cc2)cc1 (stereo not given)	none
Cc1ccc(NC(=O)C2CCCN(S(=O)(=O)c3cccc4nsnc34)C2)cc1C (stereo not given)	none
COc1cc(OC)cc(C(=O)Nc2ccccc2N2CCOCC2)c1	none
CCOc1ccc(OCC)c(NC(=O)c2cc(S(=O)(=O)N3CCCC3)cn2C)c1	none
CC(=O)c1cccc(Nc2cc(C)nc3c(C)cccc23)c1	D1 antagonist -66
CCN(CC)C(=O)C1CCCN(C/C=C/c2ccccc2[N+](=O)[O-])C1 (stereo not given)	D1 antagonist -62
COc1cccc(C(=O)NCC2(c3ccccc3)CCCC2)c1OC	none
O=C1/C(=C/c2cccs2)CCC/C1=C\c1cccs1	none
COc1ccccc1N1CCN(S(=O)(=O)c2c(C)nc3sc(C)c(C)n3c2=O)CC1	none
COCCCNC(=O)c1c(NC(=O)c2nc(S(C)(=O)=O)ncc2Cl)sc2c1CCCC2	none
Fc1ccc(Nc2nc(-c3ccncc3)cs2)cc1	D1 antagonist -52
COc1ccc(/C=N/NC(=O)CCCOc2ccc(Cl)cc2Cl)cc1	D1 antagonist -32
O=C(Nc1nc2c(ccc3ccccc32)s1)c1cc([N+](=O)[O-])ccc1N1CCOCC1	none
COc1ccc(OCC(O)CNC(=O)Nc2ccc(F)cc2)cc1 (stereo not given)	D1 antagonist -38
Cc1cc(S(=O)(=O)N2CCCC(N(C)CCc3ccccn3)C2)c(C)cc1Cl (stereo not given)	D1 antagonist -54
O=C(COC(=O)C1(c2ccc(F)cc2)CCCC1)NCc1ccc2c(c1)OCO2	D1 antagonist -32
c1ccc(SCCc2ccncc2)cc1	none
O=C(Nc1ccccc1)Nc1cccc(C(F)(F)F)c1	D1 antagonist -37
Cc1ccc(N2CCN(S(=O)(=O)N3CCOCC3)CC2)cc1C	D1 antagonist -31
Cc1nc(COc2ccc(C(=O)NCc3ccccc3CN3CCCCC3)cc2)cs1	D1 antagonist -64, D1 ag 34
Cc1cccc(NC(=S)NNC(=O)c2ccccc2OC(F)F)c1	D1 antagonist -40
CN1CCN(CC(=O)NC(=O)NC2CCCCC2)CC1	none
Cc1ccc(C)c(C(=O)C(C)Sc2nc3nn(-c4ccccc4)c(=O)c-3c3n2CCCCC3)c1 (stereo not given)	D1 antagonist -36
Cc1ccc(/C=C/C(=O)NCCCc2ccccc2)cc1	D1 antagonist -40
Cc1ccc(C)n1NC(=O)c1ccccc1Cl	none
CCCN(CCC)CC(O)COc1ccc2c(c1)OCO2 (stereo not given)	D1 antagonist -45
O=C(Nc1ccc(-n2cnnn2)cc1)c1cccc(S(=O)(=O)N2CCCC2)c1	none
Cn1c(SCC(=O)NC(=O)NCc2ccco2)nnc1-c1ccccc1	none
Nc1nc(N2CCCCC2)c(C=O)c(N2CCCCC2)n1	D1 antagonist -36.1
N=c1ncn(CC(O)CN2CCOCC2)c2nc(N3CCOCC3)[nH]c12 (stereo not given)	D1 antagonist -58.3
CCCC(=O)c1c[nH]c(C(=O)N2CCOCC2)c1	TRHR enhancer 36 (no result: D1 PAM)
O=C(/C=C/c1ccc2c(c1)OCO2)NCCSCc1cccc(Cl)c1	D1 antagonist -31
COc1ccc(C(C)=O)cc1CN(c1ccccc1OC)S(=O)(=O)c1cccs1	D1 antagonist -94
CC(C)Sc1nc2ccc(Br)cc2[nH]1	D1 antagonist -33
O=C(Cn1cc2c(n1)CCCCC2)N1CCc2ccccc21	D1 antagonist -76
Cc1cccc(N2CC(C)Cn3c2nc2c3c(=O)n(CC(=O)O)c(=O)n2C)c1 (stereo not given)	none
CC(C)c1ccc(/C=C2\NC(=S)N(Cc3cccnc3)C2=O)cc1	D1 antagonist -37
COc1ccc(-n2nc(C(=O)NCCc3ccc(OC)c(OC)c3)c3c4ccccc4n(C)c3c2=O)cc1Cl	none
Cc1ccc(C)c(OCc2cc(C(=O)NC3CCN(Cc4ccccc4)CC3)no2)c1	none
COc1ccc(-c2nnc(SCc3ccccc3)n2N)cc1	D1 ag 63
CCCN(CC(=O)Nc1ccccc1C)C(=O)C1CC(=O)N(c2cccc(C)c2C)C1 (stereo not given)	none
CC(C)NC(=O)c1ccc(CN2CCC(Cc3ccccc3)CC2)cc1	none
CC(=O)c1cccc(NS(=O)(=O)c2cc3c(cc2C)NC(=O)CO3)c1	none
CCc1ccccc1OC[C@@H](O)CN[C@H]1CCCc2ccccc21	D1 antagonist -52, D1 ag 97
CCOc1cc(C(=O)Nc2ccc(F)cc2)cc(Br)c1OC	D1 antagonist -53
Cc1cc(/C=C2\SC(=O)NC2=O)c(C)n1-c1ccc(N(C)C)cc1	D1 antagonist -52
CC(OC(=O)CCC(=O)c1ccc(F)cc1)C(=O)NC1CCCCC1C (stereo not given)	none
CCOC(=O)c1c(CSc2ccccc2)n(C)c2cc(Br)c(OC)c(O)c12	none
